# In the library only some 19% were active in any assay of this set; here they are far more common.
# TDP1 cell noCPT – qHTS for Inhibitors of human tyrosyl-DNA phosphodiesterase 1 (TDP1): qHTS in cells in absence of CPT; Potency, µM (series often up to 46.2 µM), most hits filed as inhibitors; 15% of 420,000 active; DT40 Tdp1-/- hTDP1 cells, no CPT, ATP luminescence, 48 h; further: nearly all actives have a fitted effect of over 55% in size
#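 Compound effects on proliferation are scored in DT40 Tdp1-/-;hTDP1 cells in the absence of CPT. ATP levels (CellTiter-Glo luminescence) are recorded after a ≥48 hr, 37 °C incubation.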
# Gal4-VP16 FLuc – counter-screen for ROR gamma inhibitors: Gal4-VP16 reporter. Drosophila S2 Gal4-VP16 UAS-luciferase, luminescence, 20 h. 3.5% of 310,000 active. Potency, µM (highest dose often 53.6 µM), usual class: inhibitors;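 further: Gal4-VP16 expression switched on by copper sulfate through the metallothionein promoter; nearly all actives have a fitted effect of over 50% in size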
# TDP1 inh – inhibitors of human tyrosyl-DNA phosphodiesterase TDP1; recombinant TDP1, AlphaScreen DNA substrate cleavage; Potency, µM (titrated, usually from 130 µM), usual class: inhibitors; 0.28% of 350,000 active; further: nearly all actives have a fitted effect of over 40% in size
# Target sequence (Q9NUW8 whole entry, looked up): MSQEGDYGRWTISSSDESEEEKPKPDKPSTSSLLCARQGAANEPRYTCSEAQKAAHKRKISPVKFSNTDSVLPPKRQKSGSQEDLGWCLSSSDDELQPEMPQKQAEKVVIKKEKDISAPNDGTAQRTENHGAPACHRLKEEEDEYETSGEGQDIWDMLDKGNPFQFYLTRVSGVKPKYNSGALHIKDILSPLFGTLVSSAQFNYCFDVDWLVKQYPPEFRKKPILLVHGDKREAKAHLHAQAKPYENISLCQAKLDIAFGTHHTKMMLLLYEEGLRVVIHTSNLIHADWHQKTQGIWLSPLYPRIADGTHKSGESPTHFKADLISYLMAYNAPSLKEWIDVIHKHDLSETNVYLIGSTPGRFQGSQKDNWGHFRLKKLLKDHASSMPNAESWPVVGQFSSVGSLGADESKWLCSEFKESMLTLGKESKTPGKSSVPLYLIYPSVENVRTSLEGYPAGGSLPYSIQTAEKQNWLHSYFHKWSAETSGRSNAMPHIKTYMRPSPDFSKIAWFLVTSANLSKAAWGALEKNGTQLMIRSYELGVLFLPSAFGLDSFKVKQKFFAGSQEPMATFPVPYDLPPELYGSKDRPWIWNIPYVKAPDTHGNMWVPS
#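 Recombinant human Tdp1 (E. coli-expressed, 1 nM final) preincubated with compounds 15 min at room temperature, then 5'-biotin/3'-phosphotyrosine-FITC DNA substrate (15 nM final) added for 5 min. AlphaScreen beads (10 ug/ml final) added 10 min; cleavage lowers signal.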
# RORgamma inh – ROR gamma (mouse) transcription inhibition. 5.4% of 310,000 active. AID 2551. Potency, µM (series often up to 53.6 µM), hits mostly inhibitors. Drosophila S2 Gal4-RORgamma UAS-luciferase reporter, 20 h; further: nearly all actives have a fitted effect of over 60% in size
#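 In this cell-based reporter format, copper sulfate (700 uM final) drives Gal4–ROR gamma fusion expression from a metallothionein promoter in Drosophila Schneider cells; compounds preincubated 1 hr, reporter read after 20 hr at ambient temperature.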
# DT40 TDP1 CPT – growth inhibition of DT40 Tdp1-/-;hTDP1 cells with camptothecin (screen for TDP1 inhibitors); AID 686979; 12% of 420,000 active; chicken DT40 Tdp1-/-;hTDP1 cells + 20 nM CPT, ATP luminescence, 48 h; Potency, µM (series often up to 46.2 µM), actives largely listed as inhibitors; further: nearly all actives have a fitted effect of over 55% in size
#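 Chicken DT40 Tdp1-/- cells stably complemented with human TDP1 were seeded at 400 cells/well in medium containing 20 nM camptothecin, exposed to pin-transferred compounds, and grown at 37 °C for at least 48 hr. Viability was read as ATP luminescence.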
# Numbers stand for hits; - = inactive; ? = inconclusive; . = no result given; ! = not active in a repeat; [ ] = dose if it differs, or a comment. The call rests on the fitted dose curve; in most records, active means well fitted curve in the direction sought with a large enough effect; inconclusive means small, poorly fitted or top-dose-only effect, or another doubt; inactive means no such curve, though single readings can be large; an effect the other way counts as inactive or inconclusive.
SMILES,TDP1 cell noCPT,Gal4-VP16 FLuc,TDP1 inh,RORgamma inh,DT40 TDP1 CPT
CC1(C)CC(=O)C2=C(C1)NCN(Cc1ccccc1)C2,-,-,-,-,-
CCN(CC)C(=O)c1nn(Cc2ccccc2)c(=O)c2ccccc12,-,-,-,-,-
COc1ccc(-c2nc3c(c(=O)[nH]c(=O)n3Cc3ccccc3)n2C)cc1,-,-,-,-,-
CN1C(=O)N(C)C2C1NC(=O)N2C (configuration not stated),-,-,-,-,-
O=C(CSc1ncc(-c2ccccc2)n1CC1CCCO1)N1CCCCC1 (configuration not stated),-,-,-,-,-
Cc1c(N=Cc2c(O)n(Cc3ccco3)c(=O)c3ccccc23)c(=O)n(-c2ccccc2)n1C,?,-,-,?,21µM
Cc1cccc(NC(c2ccc(O)cc2)c2ccc3ccc(C)nc3c2O)n1 (configuration not stated),16µM,-,-,10µM,23µM
COc1cc2c(cc1[N+](=O)[O-])-c1ccc([N+](=O)[O-])cc1C2=NO,14.6µM,.,.,.,25.9µM
COc1ccccc1C(=O)Nc1cc(-c2ccc(C)cc2)no1,13µM!,-,-,-,?
COc1cccc(NC2c3ccccc3C(=O)N2Cc2ccco2)c1 (configuration not stated),23µM,-,-,-,21µM
CC1CCN(C(=O)C2c3ccccc3C(=O)N3CCc4ccccc4C23)CC1 (configuration not stated),?,-,-,-,?
Cc1cc(C)nc(NC(=NCCc2c[nH]c3ccccc23)NC(=O)Nc2ccc(Cl)cc2)n1,23µM,-,-,-,23µM
COc1cc2ccccc2cc1C(=O)Nc1nnc(-c2ccncc2)o1,-,10µM,-,7.1µM,-
COc1ccc(CCCc2nnc(SCC(=O)Nc3cccc(C)c3)o2)cc1,-,-,-,-,-
COc1ccc(-c2cc(N3CCCC3)n3ncnc3n2)cc1,?,-,-,-,?
COc1ccc(C(=O)N2CCN(C(=O)C3COc4ccccc4O3)CC2)cc1OC (configuration not stated),-,-,-,-,-
COc1cc(C(=O)NC2CCCCCCC2)cc(OC)c1OC,?,.,.,.,-
COc1ccc(NC(=S)Nc2ncccc2C)c(OC)c1,?,10µM,-,3.2µM,-
OC1(c2ccc(Cl)c(C(F)(F)F)c2)CCN(CCCC(c2ccc(F)cc2)c2ccc(F)cc2)CC1,3µM,10µM,-,13µM,2.7µM
CC1(C)CC(O)CC(C)(C)N1CC(O)COCCOc1ccc(Br)cc1 (configuration not stated),-,-,-,-,-
Cc1ccc(C(C)C)c(OCc2n[nH]c(=S)o2)c1,-,-,-,-,-
COc1cccc(N2CC(NC(=O)c3ccco3)CC2=O)c1 (configuration not stated),-,.,-,.,-
COc1ccc(Cl)cc1S(=O)(=O)NCCCn1ccnc1,-,-,.,-[1.91 µM],-
Cc1c(Cl)cccc1NC(=O)Cn1c(=O)nc(-c2ccccc2)c2ccccc21,16µM,.,-,.,?
CC/C(C)=N/NC(=O)c1[nH]c2ccc(C)cc2c1-c1ccccc1,?,-[10 µM],-,-,-
SMILES,TDP1 cell noCPT,Gal4-VP16 FLuc,TDP1 inh,RORgamma inh,DT40 TDP1 CPT
COCCNC(=S)N(CCc1c(C)[nH]c2ccc(C)cc12)Cc1ccco1,?,-,-,11µM,?
COc1ccc(-c2cn3c(n2)sc2cc(C(=O)N4CCCCC4)ccc23)cc1,20.6µM,.,-,.,?
CC(=O)Nc1c(O)nc(SCC(=O)Nc2nnc(SCc3ccccc3)s2)[nH]c1=O,-,-,-,-,-
CCn1c(=O)c(-c2nc3ccccc3[nH]2)c(O)c2ccccc21,?,0.63µM,-,0.16µM,-
CS/C(=N\S(=O)(=O)c1cccs1)Nc1ccc(F)c(Cl)c1,?,?,-,-,-
Cc1nn(-c2ccccc2)c2sc(C(=O)Nc3cccc(O)c3)cc12,23.1µM,.,.,.,?
COc1ccc(CN2C(=O)CCCc3ccccc32)cc1,20.6µM,-,-,-,?
O=C(Nc1ccc2oc(-c3ccccc3)nc2c1)c1ccncc1,11.6µM,-,-,?,16.4µM
Cc1c(Cl)cccc1NC(=O)C(=O)NNC(=O)c1ccccc1F,?,?,-,14.1µM,?
c1ccc2cc(Sc3ncnc4c3oc3ccccc34)ccc2c1,?,-,-,-,?
O=C(N/N=C/c1c[nH]c2ccccc12)c1cc(Br)ccc1O,-,7.9µM,.,5.6µM,-
O=C(Oc1oc(-c2ccco2)nc1C=Nc1ccccc1)c1ccco1,4.6µM,.,-,-[0.365 µM],3.7µM
COc1ccc(C)cc1NC(=O)c1oc2ccc(S(=O)(=O)N3CCCCC3)cc2c1C,-,.,-,.,-
Cc1ccc([N+](=O)[O-])cc1-c1ccc(/C=N/NC(=O)c2cc3c(ccc4ccccc43)o2)o1,8.2µM,-,-,-,?
COc1cc(OC)cc(C(=O)Nc2ccc(-c3nc4ccccc4o3)cc2)c1,16.4µM,-,-,-,16.4µM
CC1CCCCC1NC(=O)c1c(O)nc2ccccn2c1=O (configuration not stated),21µM,.,-,.,?
CNCc1nc(-c2ccc[nH]2)c2cc(Cl)ccc2n1,14µM,.,.,.,11µM
COc1ccccc1-c1cncnc1NCc1cccnc1,-,-,25µM,-,-
COc1ccc(N(CC(=O)Nc2ccc(C)cc2C)S(=O)(=O)c2c(C)n[nH]c2C)cc1,18.4µM,-,-,-,-
CCOC(=O)c1c(NC(=O)C(=O)N/N=C/c2ccccc2O)sc2c1CCCCC2,3.26µM,1.26µM,-,1µM,2.91µM
CCOC(=O)Cn1c(C)c(Br)c(COC)c(C#N)c1=O,-,-,.,-,-
CCOC(=O)C1=CC[C@@H](c2ccccc2)N(S(=O)(=O)c2ccc(C)cc2)[C@H]1/C=C/c1ccccc1,9.2µM,.,.,.,13µM
Cc1ccc(CCNC(=O)C2CC(c3ccccc3C(F)(F)F)=NO2)cc1 (configuration not stated),-,-,-,-,-
O=C(CCl)Nc1cc2[nH]c(=O)[nH]c2cc1Br,1.8µM,?,-,-,2.1µM
CC(=O)C1=C(c2ccc(C)cc2)N(C(C)=O)n2c(nnc2C2CCCCC2)S1,?,.,-,.,?
SMILES,TDP1 cell noCPT,Gal4-VP16 FLuc,TDP1 inh,RORgamma inh,DT40 TDP1 CPT
CC(=O)Nc1ccccc1NC(=O)C/C(C)=N/NC(=O)c1ccccn1,-,-,-,-,-
CC(C)C(=O)Nc1nc(-c2ccc([N+](=O)[O-])cc2)cs1,4.61µM,-,-,-,9.2µM
C/C(=N\NC(=O)C1CCCC1)c1ccc(C(C)C)cc1,?,-,-,-,?
O=C(NC(=S)NC(=O)c1ccccc1F)c1ccccc1F,?,5.6µM,-,?,-
CCN(C(=O)CSc1nc(C2CC2)n(-c2ccccc2)n1)C1CCS(=O)(=O)C1 (configuration not stated),-,.,-,.,-
Cc1ccc(C)c(N2N=C(C(=O)Nc3ccccc3N3CCCC3)CCC2=O)c1,21µM,-,-,-,?
